The panel holds about 79,000 compounds, 15% with a hit somewhere; the sample as a whole holds those more often. A number with no mark means an inactive call. Calls of active or inactive are those of the source. Cut-off read from the data, not from the text of the source: active = growth inhibition above about 70%; inactive = the rest.
Experiments:
[1] = NCI Yeast Anticancer Drug Screen. Data for the rad50 strain (AID 155);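 note: 0% = growth of vehicle-only cultures of the same strain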; conditions: S. cerevisiae rad50 strain growth inhibition, stronger effect = higher value
How it was run: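 Readout: growth inhibition relative to vehicle-treated cultures. Compound exposure was carried out in a genetically defined yeast strain deficient in DNA damage repair.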

[2] = NCI Yeast Anticancer Drug Screen. Data for the mec2-1 strain (AID 157); conditions: S. cerevisiae mec2-1 strain, stronger effect = higher value
How it was run: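 Each compound was tested on mec2-1 yeast, a strain altered in DNA damage repair or cell cycle control. Growth inhibition is reported relative to vehicle.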

[3] = NCI Yeast Anticancer Drug Screen. Data for the sgs1 mgt1 strain (AID 161);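 note: 0% = growth of cultures given vehicle only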; conditions: S. cerevisiae sgs1 mgt1 strain, stronger effect = higher value
How it was run: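 Genetically altered yeast, compound exposure, growth inhibition relative to vehicle.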

[4] = NCI Yeast Anticancer Drug Screen. Data for the cln2 rad14 strain (AID 165);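 note: 0% = growth equal to vehicle treated cultures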; conditions: S. cerevisiae cln2 rad14 strain, stronger effect = higher value
How it was run: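 Test compounds were added to cln2 rad14 yeast cultures; inhibition of growth was then determined by comparison with vehicle treatment.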

[5] = NCI Yeast Anticancer Drug Screen. Data for the bub3 strain (AID 167); conditions: S. cerevisiae bub3 mutant strain, stronger effect = higher value
How it was run: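 Readout: yeast growth inhibition, expressed relative to vehicle-only wells. The test organism is a mutant strain from a panel with lesions in DNA repair or checkpoint genes.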

[6] = NCI Yeast Anticancer Drug Screen. Data for the mlh1 rad18 strain (AID 175); conditions: S. cerevisiae mlh1 rad18 strain growth inhibition, stronger effect = higher value
How it was run: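 Inhibition values reflect reduced growth of mutant yeast versus vehicle-treated controls following compound exposure; the mutations affect DNA damage repair.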

[7] = at 5.0 µM (retest, dose inferred, filed as 0.5)
[8] = at 50.0 µM (retest, dose inferred, filed as 5.0)

| Compound | growth inhibition [1, 7] | growth inhibition [1, 8] | growth inhibition ([1]; at 50.0 µM) | growth inhibition [2, 7] | growth inhibition [2, 8] | growth inhibition ([2]; at 50.0 µM) | growth inhibition [3, 7] | growth inhibition [3, 8] | growth inhibition ([3]; at 50.0 µM) | growth inhibition [4, 7] | growth inhibition [4, 8] | growth inhibition ([4]; at 50.0 µM) | growth inhibition [5, 7] | growth inhibition [5, 8] | growth inhibition ([5]; at 50.0 µM) | growth inhibition [6, 7] | growth inhibition [6, 8] | growth inhibition ([6]; at 50.0 µM) |
| --- | --- | --- | --- | --- | --- | --- | --- | --- | --- | --- | --- | --- | --- | --- | --- | --- | --- | --- |
| CCCC(=O)NC1=C(Cl)C(=O)c2ccccc2C1=O | 100% (active) | 99% (active) | 91.8% (active) | 100% (active) | 100% (active) | 92.5% (active) | 100% (active) | 100% (active) | 92.5% (active) | 90% (active) | 99% (active) | 91.5% (active) | 100% (active) | 99% (active) | 89.7% (active) | 101% (active) | 99% (active) | 87.5% (active) |
| O=S(=O)(Nc1ccc2ccccc2c1)c1ccccc1 | -10% | 98% (active) | 97.7% (active) | -21% | 99% (active) | 98% (active) | 2% | 99% (active) | 97.8% (active) | 7% | 93% (active) | 92.2% (active) | -9% | 99% (active) | 97.2% (active) | -18% | 98% (active) | 98% (active) |
| CSc1ncccc1C(=O)[O][Sn]([c]1ccccc1)([c]1ccccc1)[c]1ccccc1 | 100% (active) | 99% (active) | 97.3% (active) | 100% (active) | 99% (active) | 97.9% (active) | 100% (active) | 99% (active) | 97.7% (active) | 99% (active) | 99% (active) | 86.7% (active) | 99% (active) | 99% (active) | 97.5% (active) | 99% (active) | 99% (active) | 96.8% (active) |
| C[N+]12CC3C4CC(C3C1)C2C4 (stereo not given) | -19% | -27% | 4.05% | -15% | -13% | -2.9% | -3% | 4% | 12.6% | 29% | 13% | 1.3% | -6% | -12% | 13.6% | -23% | -15% | 7.95% |
| COC(=O)c1cc(-c2ccccc2)[nH]c(=O)c1C#N | -8% | -32% | 44.5% | -18% | -15% | 5.25% | -5% | -16% | 75.8% (active) | -36% | -21% | 22.6% | -24% | -23% | -24.7% | 0% | -21% | 52% |
| C/C(=N/O)c1cc([N+](=O)[O-])c(O)cc1O | -27% | 70% (active) | 86.7% (active) | -10% | 76% (active) | 84.9% (active) | -15% | 80% (active) | 89.2% (active) | -6% | 44% | 61.1% | -35% | 76% (active) | 86.5% (active) | -16% | 80% (active) | 85.8% (active) |
| Oc1c(Cl)c2ccccc2c2ccccc12 | -2% | 59% | 98.6% (active) | 56% | 48% | 99.2% (active) | 1% | 23% | 99% (active) | -1% | 24% | 98.5% (active) | 37% | 76% (active) | 93.5% (active) | 8% | 44% | 98.7% (active) |
| CC(C)Cc1ncc(CC(C)C)n(O)c1=O | 34% | 97% (active) | 89.2% (active) | 26% | 98% (active) | 87.8% (active) | 41% | 97% (active) | 91% (active) | -6% | 97% (active) | 81.3% (active) | 10% | 99% (active) | 89.5% (active) | 61% | 98% (active) | 89.9% (active) |
| O=C(/C=C/C=C/c1ccccc1)c1ccco1 | -7% | -16% | 83% (active) | 14% | 5% | 90.3% (active) | -10% | 28% | 91.7% (active) | 4% | 28% | 50.4% | -6% | 57% | 91.9% (active) | -19% | 44% | 76% (active) |
| O[C@H]1[C@H]2c3cc4c(cc3CN3CCC(=C[C@@H]1O)[C@H]23)OCO4 | 13% | 98% (active) | 91.5% (active) | 19% | 99% (active) | 93.6% (active) | 23% | 98% (active) | 93.2% (active) | 77% (active) | 98% (active) | 90.7% (active) | 0% | 98% (active) | 91.2% (active) | 26% | 99% (active) | 92.2% (active) |
| O=C(Nc1ccccc1F)C(Br)C(Br)c1ccccc1 (stereo not given) | 6% | 97% (active) | 98.6% (active) | 8% | 90% (active) | 99% (active) | 23% | 97% (active) | 99.4% (active) | 6% | 36% | 99.1% (active) | -1% | 95% (active) | 99% (active) | 29% | 95% (active) | 98.9% (active) |
| OC(c1cc2ccccc2o1)c1cc2ccccc2s1 (stereo not given) | -4% | 95% (active) | 44.2% | -11% | 94% (active) | 75.2% (active) | 2% | 46% | 70.4% (active) | -12% | 97% (active) | 61.6% | -6% | 93% (active) | 78.7% (active) | 16% | 94% (active) | 43% |
| COc1ccc(C2COc3cc(O)c(O)cc3C2)cc1 (stereo not given) | 95% (active) | 99% (active) | 99.6% (active) | 95% (active) | 99% (active) | 99.6% (active) | 93% (active) | 99% (active) | 99.8% (active) | 46% | 99% (active) | 99.6% (active) | 98% (active) | 99% (active) | 99.6% (active) | 99% (active) | 99% (active) | 98.2% (active) |
| C[CH2][Sn]([CH2]C)([O]C(=O)c1cccc(OC)c1)[O][Sn]([CH2]C)([CH2]C)[O]C(=O)c1cccc(OC)c1 | 31% | 69% | 59.5% | 30% | 79% (active) | 39.2% | 36% | 76% (active) | 37.5% | 30% | 58% | 40.8% | 30% | 86% (active) | 37.5% | 40% | 74% (active) | 56.5% |
| OCc1ccc(OCc2ccccc2)c(OCc2ccccc2)c1 | 6% | 15% | 88.2% (active) | 7% | 14% | 77.1% (active) | -8% | 47% | 92.8% (active) | 51% | 26% | 80.3% (active) | 10% | 55% | 94.5% (active) | 0% | 62% | 96.5% (active) |
| CCOc1c(Br)cc(Br)cc1/C=N/NS(=O)(=O)c1ccc(C)cc1 | 41% | 90% (active) | 75.7% (active) | 26% | 88% (active) | 74.5% (active) | 38% | 90% (active) | 82.2% (active) | 30% | 87% (active) | 82.6% (active) | 45% | 85% (active) | 72.2% (active) | 48% | 91% (active) | 75% (active) |
| O=C(O)Cc1ccccc1CCc1ccccc1Cl | -26% | 74% (active) | 85.2% (active) | -11% | 72% (active) | 82.5% (active) | -19% | 71% (active) | 83.5% (active) | -2% | 74% (active) | 87.1% (active) | 2% | 83% (active) | 77.1% (active) | -19% | 83% (active) | 81.3% (active) |
| O=C(O)CC1(C(=O)O)CCCCC1 | -9% | 15% | -16.4% | -4% | -1% | -16.6% | -5% | -13% | -21.6% | 6% | 0% | 18.4% | -13% | -14% | -6.9% | 11% | 17% | 2.7% |
| CCCCCCn1c(SCC)c2ccccc2c1-c1nc(F)nc(F)n1 | -14% | 5% | 89.1% (active) | -40% | -10% | 92.8% (active) | -15% | 10% | 90.2% (active) | 14% | 52% | 88.7% (active) | 24% | 36% | 88.5% (active) | 10% | 34% | 87.9% (active) |
| FC(F)(F)c1nc(S)cc(=S)[nH]1 | 1% | 13% | -21.2% | 4% | 17% | 24.9% | 7% | 26% | -5.45% | -2% | 22% | 54% | -2% | 31% | 58.3% | -4% | 10% | -30% |
| O=S(=O)(O)N=Nc1ccc(O)cc1 | 65% | 98% (active) | 91.5% (active) | 1% | 99% (active) | 94.3% (active) | 17% | 98% (active) | 93.2% (active) | -8% | 98% (active) | 91% (active) | -12% | 98% (active) | 92.8% (active) | 37% | 98% (active) | 91.5% (active) |
| CCC[CH2][Sn]([CH2]CCC)([O]C(=O)c1cc(F)cc(F)c1)[O]C(=O)c1cc(F)cc(F)c1 | 54% | 54% | 22.4% | 26% | 26% | 52.4% | 65% | 65% | 16.4% | 18% | 18% | 36.2% | 21% | 21% | 67.7% | 21% | 21% | 68.1% |
| NNC(=O)NN=C(c1ccccc1)c1ccccc1 | 0% | 16% | 1.5% | -2% | 1% | -13.2% | -3% | 0% | 11.4% | 0% | -12% | -26.5% | -4% | -1% | 3.95% | -11% | 1% | 33.1% |
| Cc1cc(N(CCC#N)CCC#N)ccc1/C(N=Nc1cccc([N+](=O)[O-])c1)=N/NC(=O)c1cc(Cl)ccc1O | 8% | 47% | 63.4% | 8% | 25% | 47% | 9% | 49% | 66% | -1% | 28% | 23.9% | 8% | 58% | 79.3% (active) | 12% | 29% | 31.9% |
| CCCCCCCCCN(CCCCCCCCC)CC(O)c1cc2c(c3ccccc13)CCCC2 (stereo not given) | 9% | 93% (active) | 99% (active) | 38% | 96% (active) | 91% (active) | 53% | 97% (active) | 99% (active) | 7% | 90% (active) | 98.9% (active) | 11% | 93% (active) | 95.8% (active) | 46% | 95% (active) | 98.8% (active) |
